Shown are actives, neighbours in structure and some others; about 7.3% of the full set was active somewhere.
Luc counter: Counterscreen for Luciferase (Kinase-Glo TM) Inhibition; actives 0.28% (n = 200,000); Potency, µM (top dose mostly 38.3 µM), for the others: at the top dose activity change, negative = inhibition, hits mostly inhibitors; Kinase-Glo luciferase, ATP luminescence, 8 min; AID 1379, 2008; also: % is scaled to controls: 0 for no effect and ±100 for the full control effect; nearly all actives have a fitted effect of over 60% in size
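Luminescence was the read-out, taken after 8-minute incubation at ambient temperature. Luciferase turned over luciferin with 10 uM ATP in imidazole pH 7.2 buffer containing KCl, MgCl2, Tween 20 and BSA.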
NPC1 prom act: qHTS Assay for NPC1 Promoter Activators; Potency, µM (series often up to 9.22 µM), inactives show at the highest dose activation, usual class: activators; AID 485313, 2010; actives 2.4% (n = 320,000); Huh7 NPC1 promoter luciferase reporter, 24 h; also: % of control where 0% means no effect; nearly all actives have a fitted effect of over 60% in size
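Stably transfected Huh7 (NPC1 promoter→luciferase), 1500 cells/well in Opti-MEM + 10% FBS, 2 h settle, then compound 24 h at 37 °C. Luminescence after 10 min with Amplite reagent.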
FLuc counter: qHTS profiling assay for firefly luciferase inhibitor/activator using purifed enzyme and Km concentrations of substrates (counterscreen for miR-21 project); Potency, µM (titrated, usually from 57.5 µM), inactives show top-dose activity change, negative = inhibition, hits mostly inhibitors; actives 6.9% (n = 360,000); purified FLuc, Km substrates, luminescence inhibition; Luciferin 4-monooxygenase (Photinus pyralis), P08659;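 also: plate controls were vehicle for no effect and reference inhibitor for full effect; nearly all actives have a fitted effect of over 55% in size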
Target sequence (P08659 whole entry, looked up): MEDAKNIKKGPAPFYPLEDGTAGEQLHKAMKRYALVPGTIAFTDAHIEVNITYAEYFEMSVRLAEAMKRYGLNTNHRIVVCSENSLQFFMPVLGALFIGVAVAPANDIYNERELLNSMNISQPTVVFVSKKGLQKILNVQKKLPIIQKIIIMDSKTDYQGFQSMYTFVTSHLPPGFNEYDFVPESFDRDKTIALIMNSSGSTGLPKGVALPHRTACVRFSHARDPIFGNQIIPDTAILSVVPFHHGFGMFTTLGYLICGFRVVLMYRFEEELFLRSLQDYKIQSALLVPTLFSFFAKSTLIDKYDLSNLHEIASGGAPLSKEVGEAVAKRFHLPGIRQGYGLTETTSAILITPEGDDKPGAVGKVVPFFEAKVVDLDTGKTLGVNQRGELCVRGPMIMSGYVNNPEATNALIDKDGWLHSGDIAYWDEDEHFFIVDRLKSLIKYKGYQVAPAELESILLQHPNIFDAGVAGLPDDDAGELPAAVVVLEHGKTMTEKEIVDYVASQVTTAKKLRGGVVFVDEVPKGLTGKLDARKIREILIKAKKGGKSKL
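Biochemical qHTS of compounds, final roughly 60 µM downward over six points, against 10 nM purified firefly luciferase using Km concentrations of substrates (10 uM D-luciferin, 10 uM ATP) in Tris acetate pH 7.5 buffer; luminescence output.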
Rab9 promoter act: qHTS Assay for Rab9 Promoter Activators | actives 2.8% (n = 320,000) | Huh7 Rab9 promoter-luciferase reporter, luminescence, 24 h | Potency, µM (top dose mostly 9.22 µM), without a hit: top-dose activation, negative = inhibition, actives largely listed as activators; also: % of control where 0% means no effect; nearly all actives have a fitted effect of over 60% in size
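Using Huh7 cells stably transfected with Rab9 promoter–luciferase, compounds were incubated 24 h at 37 °C, 5% CO2; luciferase luminescence was read 10 min after reagent addition.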
SMN2 splice up: qHTS Assay for Enhancers of SMN2 Splice Variant Expression; actives 2.8% (n = 210,000); HEK293 SMN2-luciferase splicing reporter, luminescence, 30-36 h; Potency, µM (series often up to 46.1 µM), without a hit: at the highest dose activity change, positive = activation, hits mostly activators; also: % of control where 0% means no effect; nearly all actives have a fitted effect of over 55% in size
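HEK293 cells carry an SMN2 […]–luciferase reporter in which exon 7 inclusion puts luciferase in frame. Cells were plated 10-12 h before compound addition, then incubated 30-36 h at 37C. ONE-Glo luminescence was read; sodium butyrate at 4.5 mM final served as control.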
The depositor's hits bear a star; [ ] = another dose, or the depositor's remark. Calls follow the shape of the dose curve; as a rule, active = well fitted curve in the direction sought with a large enough effect; inconclusive = small, poorly fitted or top-dose-only effect, or another doubt; inactive = no such curve, though single readings can be large; an effect the other way counts as inactive or inconclusive. Potency is read from the fitted curve at half-maximal effect.

How did C/C(=N\NC(=O)c1cccc(O)c1)c1cccc(NC(=O)c2ccc(F)cc2)c1 do in these assays?
NPC1 prom act: inconclusive; FLuc counter: 1.9µM*; Rab9 promoter act: 14%

What do the screens show for `CCN(C(=O)C1CCN(S(=O)(=O)c2ccc3c(c2)CCCN3C(C)=O)CC1)c1cccc(C)c1`?
FLuc counter: -3%

What do the screens show for `Nc1c(-c2ccccc2)cnc2c(-c3ccccc3)cnn12`?
NPC1 prom act: 0.32µM*; FLuc counter: 0.24µM*; Rab9 promoter act: 0.11µM*

Results for Cc1ccc(/C=C2\SC(=S)N(CCCC(=O)Nc3ccccn3)C2=O)cc1 ?
Luc counter: 4%; NPC1 prom act: -27%; FLuc counter: 13µM*; Rab9 promoter act: -19%; SMN2 splice up: -62%

How did COc1ccccc1N1CCN(c2cc(C)nc3nncn23)CC1 do in these assays?
FLuc counter: 1%; SMN2 splice up: 1%

How did O=C(O)CCC(=O)Nc1cccc(C(=O)Nc2ccc(Br)cc2)c1 do in these assays?
Luc counter: 0%; NPC1 prom act: -1%; FLuc counter: 24µM*; Rab9 promoter act: 7%; SMN2 splice up: 17%

How did COc1ccc(N=Cc2c(O)c3ccccc3oc2=O)cc1 do in these assays?
Luc counter: inconclusive; NPC1 prom act: 0%; FLuc counter: 0.76µM*; Rab9 promoter act: 4%; SMN2 splice up: 9%

How did Cc1csc2nc(COc3ccccc3NC(=O)c3ccc(C(C)(C)C)cc3)cc(=O)n12 do in these assays?
FLuc counter: -16%; SMN2 splice up: 4%

Results for Cc1ccc(Nc2nc(NCc3ccco3)c3ccccc3n2)cc1 ?
Luc counter: -1%; NPC1 prom act: 6%; FLuc counter: 21µM*; Rab9 promoter act: 0%; SMN2 splice up: -76%

Results for COc1ccc(CCNC(=O)Cc2ccc(NC(=O)N3CCSc4ncccc43)cc2)cc1OC ?
FLuc counter: 4%

How did COc1cc(/C=C/c2nc3ccccc3c(=O)[nH]2)cc(OC)c1OC do in these assays?
NPC1 prom act: -5%; FLuc counter: inconclusive; Rab9 promoter act: 0%[1.84 µM]

What do the screens show for `CCOc1ccc(N2CC(C(=O)NCCc3ccccc3)CC2=O)cc1` (centres undefined)?
NPC1 prom act: 0%; FLuc counter: 1%; Rab9 promoter act: -5%

Results for CCOC(=O)c1ccc(NC(=O)c2noc3c2CCCC3)cc1 ?
FLuc counter: 8.5µM*

How did COC(=O)c1sccc1NC(=O)Nc1ccc(C)c(C)c1 do in these assays?
NPC1 prom act: 2%; FLuc counter: 0.48µM*; Rab9 promoter act: inconclusive

What do the screens show for `Cc1ccc(NCc2cccn2-c2nnc(N3CCC(C(=O)NCCc4ccccc4)CC3)s2)cc1`?
FLuc counter: -8%; SMN2 splice up: -36%

What do the screens show for `CC1CCN(S(=O)(=O)c2ccc3c(c2)c(=O)c(C(=O)NC2CCCC2)cn3C)CC1`?
Luc counter: -3%; NPC1 prom act: -2%; FLuc counter: -2%; Rab9 promoter act: 3%; SMN2 splice up: -14%

How did O=C1C2C3C=CC(CC3)C2C(=O)N1c1ccc(Cl)cc1 (centres undefined) do in these assays?
NPC1 prom act: 5%; FLuc counter: -22%; Rab9 promoter act: 2%

Results for Cc1cc2ccc3ccccc3c2cc1CN(C)C ?
NPC1 prom act: 10%; FLuc counter: 7.6µM*; Rab9 promoter act: 24%

Results for Cc1ccc(NC(=S)NCCC2=CCCCC2)cc1 ?
Luc counter: -2%; NPC1 prom act: inconclusive; FLuc counter: inconclusive; Rab9 promoter act: 3.5µM*; SMN2 splice up: 20µM*

What do the screens show for `CCCc1cc2c(=O)c(-c3ccc4c(c3)OCCO4)coc2cc1OC(=O)c1ccco1`?
Luc counter: -5%; NPC1 prom act: 1.3µM*; FLuc counter: 5.4µM*; Rab9 promoter act: 1.6µM*; SMN2 splice up: inconclusive

Results for CCNC(=O)CSc1nc(-c2ccc(F)cc2)cs1 ?
Luc counter: 0%; NPC1 prom act: 16%; FLuc counter: inconclusive; Rab9 promoter act: 28%; SMN2 splice up: 16%

Results for CCCNC(=O)C1CC(=O)N(c2ccc(OCc3ccc(F)cc3)cc2)C1 (centres undefined) ?
NPC1 prom act: 0.63µM*; FLuc counter: 4.8µM*; Rab9 promoter act: 0.89µM*
